Results on 16 compounds are retold here after PubChem BioAssay (NCATS).

Experiment [1] deals with Zika virus NS2B-NS3 protease (unlinked complex). Put plainly: Primary screen GU Rhodamine qHTS for Zika virus inhibitors: Unlinked NS2B-NS3 protease assay (AID 1347159). Note: nearly all actives have a fitted effect of over 60% in size. Summed up:
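Unlinked NS2B/NS3, 25 nM; Rhod110 peptide, 1.5 microM; compounds, up to 114 microM. Reaction run 15 min at RT in 10 mM Tris-HCl pH 8.0, 0.01% Tween 20; kinetic fluorescence change fitted with a 4-parameter Hill model.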
(qHTS replaces the single test concentration by a dilution series.)

Experiment [2] has as its system Zika virus NS2B-NS3 protease (linked construct). Briefly: Primary screen NINDS Rhodamine qHTS for Zika virus inhibitors (AID 1347160). Note: nearly all actives have a fitted effect of over 55% in size. The method, boiled down:
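Single-chain NS2B-NS3 protease, 25 nM, pH 8.0; compounds preincubated 15 min. Activity: Rhodamine110 release from 1.5 microM substrate over 15 min, room temperature, data fitted to 4-parameter Hill.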

A short description of experiment [3]: Confirmatory screen NINDS Rhodamine qHTS for Zika virus inhibitors (AID 1347161).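 Note: purified Zika NS2B-NS3 protease with linked NS2B cofactor domain and Rhodamine110 peptide substrate; series mostly up to about 110 µM; nearly all actives have a fitted effect of over 60% in size.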 The method, boiled down:
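Purified linked NS2B-NS3 protease (NS2B hydrophilic domain joined to NS3 protease by flexible linker), 25 nM in 10 mM Tris-HCl pH 8.0, 0.01% Tween 20. Compounds titrated, 15 min preincubation at room temperature; 1.5 microM Rhodamine110 substrate, FITC fluorescence change over 15 min.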

Inconclusive results are not listed. Where a call stands in place of a potency, no number is given. The source made the active and inactive calls. Calls come from the whole dose curve; as a rule, active = well fitted inhibition curve with a large enough effect; inconclusive = small, poorly fitted or top-dose-only effect; inactive = no such curve, though single readings can be large or run the other way.

Regarding `O=C(CC1C(=O)Nc2ccccc21)OC[C@H]1O[C@@H](OCCc2ccc(O)cc2)[C@H](O)[C@@H](O)[C@@H]1O` (some centres undefined), the Potency entry in experiment [1] and in experiment [2] was “inactive” throughout.

In the case of `CCOc1cc(C)c(Cl)cc1S(=O)(=O)n1cnc2ccccc21`, the Potency entry in experiment [1] and in experiment [2] was “inactive” throughout.

As to `CC[C@@](C)(Nc1ccnc(-c2c[nH]c3ncccc23)n1)C(=O)NCC(F)(F)F`, the Potency result in experiment [1] and in experiment [2] was “inactive” throughout.

With `c1cn2cc(-c3ccc4cn[nH]c4c3)nc(Nc3ccc(N4CCOCC4)cc3)c2n1`, the Potency result in experiment [1] and in experiment [2] was “inactive” in each case.

`C/C=C1\[C@H](O[C@@H]2O[C@H](CO)[C@@H](O)[C@H](O)[C@H]2O)OC=C2C(=O)OCCc3ccc(O)c(c3)Oc3ccc(cc3)CCOC(=O)C[C@H]21`: the Potency entry in experiment [2] is “inactive”.

As to `O=C1NC(=O)C(c2cn3c4c(cccc24)CCC3)C1c1c[nH]c2ccccc12` (centres undefined), the Potency entry in experiment [2] is “inactive”.

In the case of `C=C[C@H]1C(O[C@@H]2O[C@H](CO)[C@@H](O)[C@H](O)[C@H]2O)OC=C2C(=O)N3CCc4c([nH]c5ccccc45)[C@H]3C[C@H]21` (some centres undefined), the Potency result in experiment [1] and in experiment [2] was “inactive” throughout.

Regarding `CC(=O)O[C@@H]1C[C@@H](OC(C)=O)C(C)(C)/C=C/[C@H](C)[C@H](OC(C)=O)[C@@]2(O)C[C@H](C)[C@H](OC(=O)c3ccccc3)[C@@H]2/C=C/1C`, the Potency result in experiment [2] was “inactive”.

Consider `CNC(=O)c1ccccc1Nc1nc(Nc2ccc(N3CCNCC3)cc2)ncc1Cl`, for which the Potency entry in experiment [2] was “inactive”.

For `COc1ccc(C[C@H](N)C(=O)N[C@@H]2[C@H](O)[C@H](n3cnc4c(N(C)C)ncnc43)O[C@@H]2CO)cc1`, in experiment [2], the Potency entry was “inactive”.

In the case of `COC(=O)/C=C/C12COC(C)(C)C1C(O)C(OC(C)=O)C1(C)C2CCC2(C)C(c3ccoc3)OC(=O)C3OC321` (centres undefined), the Potency result in experiment [1] and in experiment [2] was “inactive” in each case.

Take `COc1ccc(Oc2cc(C)c(-c3csc(NC(=O)c4ccncc4)n3)c(C)c2)cc1`: the Potency result in experiment [2] was “inactive”.

As to `COc1cc(C(=O)OC[C@H]2O[C@@H](Oc3ccccc3/C=C/C(=O)O)[C@H](O)[C@@H](O)[C@@H]2O)cc(OC)c1OC`, the Potency entry in experiment [2] is “inactive”.

`Nc1ncnc2c([C@@H]3N[C@H](CO)[C@@H](O)[C@H]3O)c[nH]c12`: the Potency entry in experiment [1], in experiment [2] and in experiment [3] was “inactive” each time.

For `CC(=O)O[C@H]1C[C@@](O)(C(C)C)C2[C@@H](OC(=O)c3ccc(O)cc3)C[C@@]3(C)O[C@H]3C[C@]21C` (some centres undefined), the Potency entry in experiment [2] was “inactive”.

As for `C/C=C/C1=CC2=C(CO1)C(=O)C(C)(O)C(OC(=O)c1c(C)cc(OC)cc1O)C2` (centres undefined), the Potency result in experiment [3] was “inactive”.
